# Screening data (PubChem)
# This is a sample that favours compounds with a hit; in the whole collection about 6.8% have one here.
# C diff HTS = C. difficile growth inhibitors, primary screen, HTS; AID 1259249, 2017; Clostridium difficile clinical isolate growth, OD600, 24 h; active compounds read low; growth activity, negative = inhibition, % at 16 µg/mL (by protocol); 86,000 tested, 0.25% active;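 active means mean growth activity at or below -80% and every replicate also at or below -80%; inconclusive means mean at or below -80% but some replicate above -80%; inactive means mean growth activity above -80%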
# T cruzi growth-1 = T. cruzi intracellular proliferation inhibitors, primary screen, cell-based, beta-gal Tulahuen parasites, NIH3T3 host, luminescence; AID 624255, 2012; T. cruzi beta-gal in NIH3T3, GalScreen luminescence, 90 h; inhibition, % at 8.34 µM; 77,000 tested, 5.9% active;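 active means mean inhibition above about 93%, with at least 55% of replicates each passing it, limit read from the data, passing the limit was not always enough; inconclusive means only one of those two conditions holds; inactive means neither condition holds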
# Pf Dd2 inh = P. falciparum Dd2 growth inhibitors, primary screen, SYBR Green fluorescence, single dose replicates; 72 h; active compounds read low; activity change, % at 10 µM; 94,000 tested, 2.3% active; AID 1159554, 2015; in the data active means activity change below about -80%; inconclusive means no clear call, values can overlap the other calls
# T cruzi growth-2 = T. cruzi intracellular proliferation inhibitors, confirmation, cell-based, NIH3T3 host, beta-gal parasite, luminescence, cherry-pick; shares compounds with T cruzi growth-1; 5,600 tested, 72% active; T. cruzi beta-gal in NIH3T3, GalScreen luminescence, 90 h; inhibition, % at 8.35 µM; AID 651739, 2012;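 active means mean replicate inhibition above about 95% and at least 55% of replicates individually reaching it, limit read from the data; inconclusive means only one of the two criteria is met; inactive means neither criterion is met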
# T cruzi growth-3 = inhibitors of intracellular T. cruzi replication, confirmation, NIH3T3 host cells, beta-gal parasites, cherry-pick, set 2. shares compounds with T cruzi growth-1. T. cruzi beta-gal in NIH3T3, GalScreen luminescence, 90 h. inhibition, % at 2.09 µM. 5,600 tested, 21% active. AID 651740, 2012;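 active means mean inhibition above about 95%, with at least 55% of replicates also reaching it, limit read from the data; inconclusive means meets just one of the two conditions; inactive means meets neither condition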
# 3T3 cytotox = cytotoxicity in mouse NIH/3T3 fibroblasts, confirmation, cytotoxicity control for T. cruzi proliferation inhibitor project, cell-based, cherry-pick, single point. shares compounds with T cruzi growth-1. NIH/3T3 viability, CellTiter-Glo ATP luminescence, 90 h. cytotoxicity (signal decrease), % at 8.35 µM. 5,600 tested, 14% active;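 active means mean signal decrease across replicates above about 35% based on untreated-well scatter, with enough replicates individually passing, limit read from the data; inconclusive means no rule stated though some were filed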
# NIH3T3 tox 2 = NIH/3T3 fibroblast cytotoxicity, confirmation, cytotoxicity control, cell-based, cherry-pick, single point, set 2 | shares compounds with T cruzi growth-1 | NIH/3T3 viability, CellTiter-Glo ATP luminescence, 90 h | inhibition, % at 24.9 µM | 5,600 tested, 56% active;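 active means mean loss of cell viability signal at or above a set limit, and enough replicates individually reaching it; inconclusive means meets only the mean limit or only the replicate share; inactive means meets neither condition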
# A number is an active result; i = inactive; ? = inconclusive; nt = no result given; ! = not confirmed by another sample.
SMILES,C diff HTS,T cruzi growth-1,Pf Dd2 inh,T cruzi growth-2,T cruzi growth-3,3T3 cytotox,NIH3T3 tox 2
CN(C)C(=O)c1ccc(-c2ccc([C@H]3[C@@H](CO)N4CCCCN(S(C)(=O)=O)C[C@H]34)cc2)cc1,i,i,i,nt,nt,nt,nt
O=C(C[C@H]1C=C[C@H](NC(=O)C2CC2)[C@H](CO)O1)NCCCN1CCOCC1,i,nt,i,nt,nt,nt,nt
CCCNC(=O)N1CC2(CCN(CC3CCCC3)CC2)c2c(n(C)c3cc(OC)ccc23)[C@H]1CO,i,nt,i,nt,nt,nt,nt
C[C@H](CO)N1C[C@H](C)[C@@H](CN(C)S(=O)(=O)c2ccccc2)Oc2c(NC(=O)Nc3cccc4ccccc34)cccc2C1=O,i,i,i,nt,nt,nt,nt
O=C(CN1CCOCC1)N1CCCCN2[C@H](CO)[C@H](c3ccc(C#Cc4ccccc4)cc3)[C@@H]2C1,i,103,i,106,i,41,67
COc1ccc(-c2ccc([C@@H]3[C@H](CO)N4CCCCN(S(=O)(=O)c5cccs5)C[C@@H]34)cc2)cc1,i,i,i,nt,nt,nt,nt
CC(=O)N(C)C[C@H]1[C@H](c2ccccc2)[C@@H](CO)N1C(=O)C1CCC1,i,101,i,i,i,i,i
O=C(Nc1ccccc1)[C@H]1[C@H](CO)[C@H]2Cn3c(ccc(C4=CCCCC4)c3=O)[C@H]2N1Cc1ccccn1,i,nt,i,nt,nt,nt,nt
C[C@@H]1CN([C@H](C)CO)S(=O)(=O)c2ccc(C#Cc3ccccc3)cc2O[C@H]1CN(C)C(=O)Nc1ccc2c(c1)OCO2,i,92,i,108,96!,i,32
C[C@H](CO)N1C[C@H](C)[C@@H](CN(C)C(=O)Nc2ccccc2)OCCCC[C@H](C)Oc2ccc(NC(=O)C3CCCCC3)cc2C1=O,i,i,i,nt,nt,nt,nt
CO[C@H]1CN(C)C(=O)c2ccc(NC(=O)c3ccccc3)cc2OC[C@@H](C)N(C(=O)C2CC2)C[C@H]1C,i,i,i,nt,nt,nt,nt
O=C(C[C@H]1C[C@H]2c3cc(NS(=O)(=O)c4ccc(F)cc4)ccc3O[C@H]2[C@H](CO)O1)NC1CCCCC1,nt,i,i,nt,nt,nt,nt
C[C@@H]1CN([C@@H](C)CO)S(=O)(=O)c2ccc(C3=CCCC3)cc2O[C@@H]1CN(C)Cc1cccnc1,i,100,i,?,i,?,46
C[C@@H]1CN([C@@H](C)CO)C(=O)c2cc(NC(=O)Nc3ccc(C(F)(F)F)cc3)ccc2O[C@@H](C)CCCCO[C@H]1CN(C)C,i,i,i,nt,nt,nt,nt
CO[C@H]1CN(C)C(=O)c2ccc(NC(=O)c3cnccn3)cc2OC[C@@H](C)NC[C@@H]1C,nt,i,i,nt,nt,nt,nt
C/C=C/c1ccc2c(c1)O[C@@H](CN(C)Cc1cccnc1)[C@H](C)CN([C@@H](C)CO)S2(=O)=O,i,106,i,101,i,38,70
CCCC(=O)N1CCC2(CC1)CN(C(=O)COC)[C@@H](CO)c1c2c2ccc(OC)cc2n1C,i,nt,i,nt,nt,nt,nt
O=C(Nc1cccc(Cl)c1)N[C@H]1CC[C@@H](CCn2cc(Cc3ccccc3)nn2)O[C@@H]1CO,nt,i,i,nt,nt,nt,nt
C[C@H]1CCCCO[C@@H](CN(C)C(=O)Nc2ccc(C(F)(F)F)cc2)[C@@H](C)CN([C@@H](C)CO)C(=O)c2cc(NS(C)(=O)=O)ccc2O1,i,108.8,i,107.1,i,i,i
C[C@H](CO)N1C[C@H](C)[C@H](CN(C)Cc2ccccc2)Oc2ccc(NC(=O)Cc3cn(C)c4ccccc34)cc2CC1=O,i,i,i,nt,nt,nt,nt
C[C@@H]1CN([C@@H](C)CO)C(=O)c2cc(NC(=O)CCC(F)(F)F)ccc2O[C@@H](C)CCCCO[C@@H]1CN(C)S(=O)(=O)c1cccs1,i,i,i,nt,nt,nt,nt
C[C@@H]1CN([C@H](C)CO)S(=O)(=O)c2ccc(-c3cccc(F)c3)cc2O[C@H]1CN(C)S(=O)(=O)c1ccccc1,i,?,i,i,i,65.3,40.9
CC(C)NC(=O)N(C)C[C@H]1Oc2cc(-c3ccncc3)ccc2S(=O)(=O)N([C@@H](C)CO)C[C@@H]1C,i,110,i,i,i,i,i
C[C@H](CO)N1C[C@H](C)[C@H](CN(C)S(=O)(=O)c2ccccc2)Oc2ncc(C#Cc3ccccc3F)cc2C1=O,i,113.2,i,104.0,i,i,54.8
COCC#Cc1ccc([C@@H]2[C@H](CO)N3CCCCN(Cc4ccncc4)C[C@@H]23)cc1,i,i,i,nt,nt,nt,nt
SMILES,C diff HTS,T cruzi growth-1,Pf Dd2 inh,T cruzi growth-2,T cruzi growth-3,3T3 cytotox,NIH3T3 tox 2
Cc1ccc(S(=O)(=O)N2C[C@@H](O)COC[C@@H]3O[C@@H](CC(=O)NCCN4CCCCC4)CC[C@H]32)cc1,nt,i,i,nt,nt,nt,nt
CC(C)NC(=O)Nc1ccc2c(c1)C(=O)N([C@H](C)CO)C[C@@H](C)[C@H](CN(C)S(=O)(=O)c1cn(C)cn1)O2,i,i,i,nt,nt,nt,nt
N#C[C@@H]1[C@H](c2ccc(C3=CCCC3)cc2)[C@H](CO)N1C(=O)C1CC1,i,i,i,nt,nt,nt,nt
C[C@@H]1CN([C@@H](C)CO)S(=O)(=O)c2ccc(C#CC3CC3)cc2O[C@H]1CN(C)Cc1ccccc1F,i,101.3,i,95.2,108.5,59.6,105.8
C[C@@H]1CN([C@H](C)CO)C(=O)Cc2cc(NS(=O)(=O)c3cccs3)ccc2O[C@H]1CN(C)S(=O)(=O)c1ccc(F)cc1,i,i,i,nt,nt,nt,nt
CN1c2ccc(-c3ccc(F)cc3)cc2[C@@H]2[C@@H](CCN2C(=O)C2CCOCC2)[C@H]1CO,i,105,i,105,i,i,i
COc1ccc(C#Cc2ccc([C@H]3[C@@H](CO)N4CCCCN(Cc5ccncc5)C[C@@H]34)cc2)cc1,i,i,i,nt,nt,nt,nt
C[C@H]1CN([C@@H](C)CO)C(=O)c2cccc(NC(=O)c3ccncc3)c2O[C@@H]1CN(C)C(=O)Nc1ccc(C(F)(F)F)cc1,i,i,i,nt,nt,nt,nt
COc1cccc(S(=O)(=O)Nc2ccc3c(c2)[C@@H]2C[C@@H](CC(=O)N(C)C)O[C@@H](CO)[C@@H]2O3)c1,i,i,i,nt,nt,nt,nt
CCCC(=O)N1CCC2(CC1)CN(C(=O)C1CC1)[C@@H](CO)c1[nH]c3cc(OC)ccc3c12,i,nt,i,nt,nt,nt,nt
C[C@@H]1CN([C@@H](C)CO)S(=O)(=O)c2ccc(C#Cc3ccccc3F)cc2O[C@H]1CN(C)C(=O)Cc1cccnc1,i,96.2,i,104.2,i,i,72.7
